# From PubChem BioAssay (Tox21)
# “And” between values parts separate entries of the source, which are not always exact repeats. Identical values can stand only once. Inconclusive results are not listed. Some compounds were tested as several samples or in several runs, with calls that do not always agree. The source made the active and inactive calls. The call rests on the fitted dose curve; in most records, active means well fitted inhibition curve with a large enough effect in the repeat runs; inconclusive means weak or mixed curves; inactive means no such curve, though single readings can be large or run the other way.
# Molecular target: Cytochrome P450 2D6 (Homo sapiens) (UniProt P10635)
# Test: Cytochrome P450 Family 2 Subfamily D Member 6 (CYP2D6) small molecule antagonists: luciferase reporter qHTS assay (AID 1671196); further: nearly all actives have a fitted effect of over 50% in size
# Conditions: P450-Glo CYP2D6 enzyme assay, luciferin luminescence, 1 h; series mostly up to 115 µM; activity change, negative = inhibition: at the top concentration
# Source text: U.S. Tox21 Program National Center for Advancing Translational Sciences [NCATS] U.S. Environmental Protection Agency [EPA] National Institutes of Environmental Health Sciences [NIEHS] National Toxicology Program [NTP] U.S. Food and Drug Administration [FDA] Tox21 Assay Overview: Cytochrome P450 (CYP) enzymes are membrane-bound hemeproteins that play a key role in metabolism of drugs and xenobiotics. Evaluation of the effect of chemicals on CYP isozymes is useful to minimize the adverse drug reactions and toxicities in drug development process. Tox21 chemicals were tested for their effect on CYP enzyme activities by using P450-Glo (TM) screening systems (Promega Corporation, Madison, WI). These systems provide a luminescent method containing proluciferin substrates and are converted to luciferin products by CYP isozymes. The luciferin products formed are detected with a luciferin detection reagent, and the amount of light produced is proportional to CYP activity. P450-Glo (TM) CYP2D6 screening system (Catalog. No. V9890) was used to detect the compounds that interfere in CYP2D6 activity.
# Tox21 Assay Protocol Summary: Two ul of enzyme-substrate mix was dispensed into medium binding white/solid 1536-well plates (Greiner Bio-One North America Inc., Monroe, NC) using a BioRaptr Flying Reagent Dispenser (FRD, Beckman Coulter, Brea, CA). […] The assay plates were incubated at room temperature for 10 min. Then 2 ul of NADPH regeneration solution was added to each well of the assay plates using an FRD and incubated at room temperature for 1 h. The reaction was stopped by adding 4 ul of detection reagent using an FRD and after 20 min incubation at room temperature the luminescence signal was measured using a ViewLux plate reader (Perkin Elmer, Shelton, CT). Data were expressed as relative luminescence units.
# On the % scale 0 is the no-effect control and ±100 the full control effect; potency means the concentration at half of the fitted maximal effect.
# Sequence of Cytochrome P450 2D6 (Homo sapiens) (P10635 whole entry, looked up): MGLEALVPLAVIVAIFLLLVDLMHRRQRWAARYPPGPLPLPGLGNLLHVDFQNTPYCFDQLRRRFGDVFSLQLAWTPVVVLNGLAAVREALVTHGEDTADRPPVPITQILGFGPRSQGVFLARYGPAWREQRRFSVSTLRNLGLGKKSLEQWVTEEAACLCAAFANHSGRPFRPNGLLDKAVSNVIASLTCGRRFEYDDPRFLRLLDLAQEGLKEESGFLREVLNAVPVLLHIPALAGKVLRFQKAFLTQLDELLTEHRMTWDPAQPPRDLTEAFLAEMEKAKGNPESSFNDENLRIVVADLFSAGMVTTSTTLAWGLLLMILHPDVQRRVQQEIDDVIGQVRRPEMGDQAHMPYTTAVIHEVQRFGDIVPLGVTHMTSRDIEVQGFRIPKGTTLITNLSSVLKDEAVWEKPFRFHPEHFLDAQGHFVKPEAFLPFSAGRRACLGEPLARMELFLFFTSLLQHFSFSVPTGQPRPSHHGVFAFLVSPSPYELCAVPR
Structure (SMILES),"activity change, negative = inhibition",Potency
CON(C)C(=O)Nc1ccc(Cl)cc1,-18.1% (inactive),
SCc1ccccc1,-16% (inactive),
CCCC(C)(COC(N)=O)COC(=O)NC(C)C (stereo not given),,inactive
CC(C)(C)NCC(O)c1ccccc1Cl (stereo not given),,9.77 µM (active)
CCCN(CCC)c1c([N+](=O)[O-])cc(C(C)C)cc1[N+](=O)[O-],,inactive
c1ccc2sc(SNC3CCCCC3)nc2c1,,19.8 µM (active) and 35.6 µM (active)
CCC1(C2=NCCN2)Cc2ccccc2O1 (stereo not given),,15.5 µM (active)
CC(C)CCCCCCCOC(=O)c1ccccc1C(=O)OCCCCCCCC(C)C,-11.9% (inactive),
CCCCC#N,-15.2% (inactive),
Nc1cc(Cl)cc(C(=O)O)c1Cl,,39.6 µM (active) and inactive
O=P(OCC(Br)CBr)(OCC(Br)CBr)OCC(Br)CBr (stereo not given),,20.3 µM (active) and 26.8 µM (active)
CCOP(=S)(OCC)Oc1ccc(S(C)=O)cc1 (stereo not given),-5.18% (inactive),
C=CCc1ccccc1O,-18.2% (inactive),
O=C(NC(=O)c1cc(F)c(F)cc1Cl)Nc1cc(F)ccc1N1CCC(C(=O)O)CC1,0.214% [at 53 µM] (inactive),
Cc1nc(N(C)C)nc(OC(=O)N(C)C)c1C,-1.41% (inactive),
O=C(CCl)CCl,-27.2% (inactive),
CC(C)(C)CC(C)(C)c1ccc(O)cc1,,39.9 µM (active) and inactive
Cc1ccccc1,-6.98% (inactive),
O=C(Cc1ccccc1)c1ccccc1,,22.4 µM (active)
CCOC(C(=O)OCCN(C)C)(c1ccccc1)c1ccccc1,,2.75 µM (active)

Structure (SMILES),"activity change, negative = inhibition",Potency
CCCCCCCCP(=O)(O)O,-18.4% (inactive),
O=S(=O)(Cl)Cl,-18.4% (inactive),
CCCCCl,,18.3 µM (active)
CCC(C)(C)O,-4.19% (inactive),
CC[N+]1(CCOC(=O)C(O)(c2ccccc2)c2ccccc2)CCCCC1,,0.977 µM (active)
CCCCOC(=O)CCC(=O)OCCCC,-1.41% (inactive),
C=CCOCC1CO1 (stereo not given),-19.6% (inactive),
C[C@H](N)[C@H](O)c1ccc(O)c(O)c1,-18.8% [at 53 µM] (inactive),
C=CC(=O)OCC,-0.473% (inactive),
CC(C)(c1ccccc1)c1cc(-n2nc3ccccc3n2)c(O)c(C(C)(C)c2ccccc2)c1,-13.1% [at 53 µM] (inactive),
FC(Cl)(Cl)C(F)(Cl)Cl,-1.64% (inactive),
c1ccc2c(c1)sc1ccccc12,,inactive
OCCSSCCO,-2.52% (inactive),
C[N+](C)(C)CCOC(=O)C(O)(c1ccccc1)c1ccccc1,,15.5 µM (active)
Cc1cccc(C)c1NC1=NCCCS1,,11 µM (active)
CCOC(=O)c1cncn1C(C)c1ccccc1 (stereo not given),-18.7% [at 53 µM] (inactive),
CCOP(=O)(O)C(N)=O,-14.1% (inactive),
CCCC[P+](CC)(CCCC)CCCC (tested in a mixture with another compound),,0.0716 µM (active)
CCOP(=S)(OCC)SCSc1cc(Cl)ccc1Cl,-0.34% (inactive),
CC(C)c1ccc(NC(=O)N(C)C)cc1,-14.3% (inactive),
